Measurements: PubChem BioAssay (NCI)
Where “and” joins values, the source holds several entries; their conditions need not be identical. Equal entries are not always repeated. Compounds without any hit were thinned out: in the full panel of roughly 79,000, 15% have a hit. Where a structure was tested more than once in an assay, its records may differ in their call. Calls of active or inactive are those of the source. Rule as the data show it: active = growth inhibition above about 70%; inactive = the rest.

Columns and labels:
[1] = NCI Yeast Anticancer Drug Screen. Data for the rad52 strain (AID 147);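 also: 0% = growth of vehicle-treated control cultures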; conditions: S. cerevisiae rad52 mutant growth inhibition, stronger effect = higher value
Outline: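 Growth of repair-deficient yeast cells was compared between compound-treated and vehicle-treated cultures to give percent inhibition.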

[2] = NCI Yeast Anticancer Drug Screen. Data for the wt1 strain (AID 149);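 also: 0% = growth of vehicle-treated wt1 cultures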; conditions: S. cerevisiae wt1 strain (SPY 50644) growth inhibition, stronger effect = higher value
Outline: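 Yeast wt1 strain exposed to compounds; growth inhibition measured relative to vehicle-treated controls.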

[3] = NCI Yeast Anticancer Drug Screen. Data for the rad50EPP+ strain (AID 151);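 also: 0% = growth of vehicle-treated control cultures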; conditions: S. cerevisiae rad50 mutant strain, stronger effect = higher value
Outline: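 Measured: growth inhibition of rad50EPP+ yeast. Reference: vehicle-treated controls. Screen uses strains with defined genetic alterations in DNA damage repair or cell cycle control.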

[4] = NCI Yeast Anticancer Drug Screen. Data for the mgt1 strain (AID 153); conditions: S. cerevisiae mgt1 mutant growth inhibition, stronger effect = higher value
Outline: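 Compounds were applied to mgt1 mutant yeast, and growth was then compared against vehicle-treated control cultures to give percent inhibition.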

[5] = NCI Yeast Anticancer Drug Screen. Data for the rad50 strain (AID 155);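 also: 0% = growth of vehicle-only cultures of the same strain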; conditions: S. cerevisiae rad50 strain growth inhibition, stronger effect = higher value
Outline: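 Yeast carrying a defined DNA repair defect were exposed to test compounds, and growth was compared with vehicle-treated controls to give percent inhibition.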

[6] = NCI Yeast Anticancer Drug Screen. Data for the mec2-1 strain (AID 157); conditions: S. cerevisiae mec2-1 strain, stronger effect = higher value
Outline: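 Compounds were applied to mec2-1 yeast cells. Their growth was then compared with that of vehicle-treated cultures to give growth inhibition.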

[7] = NCI Yeast Anticancer Drug Screen. Data for the rad14 strain (AID 159);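 also: 0% = growth of vehicle-treated control cultures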; conditions: S. cerevisiae rad14 strain growth inhibition, stronger effect = higher value
Outline: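 Yeast cells carrying a defined DNA-repair defect were exposed to compounds, and growth inhibition was calculated relative to vehicle-treated control cultures.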

[8] = NCI Yeast Anticancer Drug Screen. Data for the sgs1 mgt1 strain (AID 161);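 also: 0% = growth of cultures given vehicle only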; conditions: S. cerevisiae sgs1 mgt1 strain, stronger effect = higher value
Outline: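 This yeast growth screen uses a strain with defined DNA-repair lesions; compound-treated growth is compared with vehicle-treated growth.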

[9] = NCI Yeast Anticancer Drug Screen. Data for the CLN2oe strain (AID 163);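 also: 0% = growth of vehicle-only control cultures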; conditions: S. cerevisiae CLN2oe strain, stronger effect = higher value
Outline: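 Cells of an engineered yeast line with disturbed cell-cycle regulation are treated with compound. Inhibition of growth is then calculated relative to the vehicle-treated reference.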

[10] = NCI Yeast Anticancer Drug Screen. Data for the cln2 rad14 strain (AID 165);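 also: 0% = growth equal to vehicle treated cultures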; conditions: S. cerevisiae cln2 rad14 strain, stronger effect = higher value
Outline: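 Strain: cln2 rad14 yeast, altered in cell cycle control and DNA damage repair. Read-out: growth inhibition vs vehicle.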

[11] = NCI Yeast Anticancer Drug Screen. Data for the bub3 strain (AID 167); conditions: S. cerevisiae bub3 mutant strain, stronger effect = higher value
Outline: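 Compounds were applied to a genetically altered yeast strain carrying a cell-cycle control defect. Growth inhibition was scored against vehicle-treated controls.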

[12] = NCI Yeast Anticancer Drug Screen. Data for the wt2 strain (AID 169);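 also: 0% = growth of vehicle-treated yeast cultures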; conditions: S. cerevisiae wt2 strain growth inhibition, stronger effect = higher value
Outline: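 Growth of compound-treated yeast is measured and expressed as inhibition relative to vehicle-only controls.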

[13] = NCI Yeast Anticancer Drug Screen. Data for the mlh1 strain (AID 171);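 also: 0% = growth of vehicle-treated control cultures of the same strain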; conditions: S. cerevisiae mlh1 strain growth inhibition, stronger effect = higher value
Outline: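 Test agents were incubated with yeast bearing a defined DNA damage repair or cell cycle control alteration; values are growth inhibition normalised to vehicle-treated cultures.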

[14] = NCI Yeast Anticancer Drug Screen. Data for the sgs1 strain (AID 173);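 also: 0% = growth of vehicle-only control cultures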; conditions: S. cerevisiae sgs1 mutant, stronger effect = higher value
Outline: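 Strain with an altered DNA repair or cell cycle pathway exposed to compound. Growth then measured. Value = inhibition versus vehicle control.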

[15] = NCI Yeast Anticancer Drug Screen. Data for the mlh1 rad18 strain (AID 175); conditions: S. cerevisiae mlh1 rad18 strain growth inhibition, stronger effect = higher value
Outline: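 A repair-deficient yeast strain is exposed to test compound, and growth is scored relative to vehicle-treated controls.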

[16] = NCI Yeast Anticancer Drug Screen. Data for the rad18 strain (AID 177); conditions: S. cerevisiae rad18 mutant growth inhibition, stronger effect = higher value
Outline: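 DNA-repair-defective yeast; compound treatment; growth inhibition scored against vehicle.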

[17] = at 5.0 µM (retest, dose inferred, filed as 0.5)
[18] = at 50.0 µM (retest, dose inferred, filed as 5.0)

Measured: growth inhibition

O=[N+]([O-])c1cc(Cl)cnc1Br
inactive: [1]; at 1.2 µM 23% | [1]; at 3.7 µM 46% | [2]; at 1.2 µM 1% | [2]; at 3.7 µM 4% | [2]; at 11.0 µM 7% | [2]; at 33.0 µM 8% | [2]; at 100.0 µM 20% | [3]; at 1.2 µM 35% | [4]; at 1.2 µM 2% | [4]; at 3.7 µM 1% | [4]; at 11.0 µM 4% | [4]; at 33.0 µM 12% | [4]; at 100.0 µM 19% | [5]; at 1.2 µM 28% | [5]; at 3.7 µM 47% | [5]; [17] -49% | [6]; at 1.2 µM 6% | [6]; at 3.7 µM 43% | [6]; [17] 22% | [6]; at 11.0 µM 69% | [7]; at 1.2 µM 4% | [7]; at 3.7 µM 1% | [7]; at 11.0 µM 10% | [7]; at 33.0 µM 14% | [7]; at 100.0 µM 31% | [8]; [17] -50% | [8]; [18] -19% | [8]; at 50.0 µM 8.35% | [9]; at 1.2 µM -4% | [9]; at 3.7 µM -1% | [9]; at 11.0 µM 4% | [9]; at 33.0 µM 4% | [9]; at 100.0 µM 8% | [10]; [17] -56% | [10]; [18] -74% | [10]; at 50.0 µM 3.2% | [11]; at 1.2 µM -8% | [11]; at 3.7 µM -10% | [11]; [17] -74% | [11]; at 11.0 µM -6% | [11]; at 33.0 µM -2% | [11]; [18] -70% | [11]; at 50.0 µM -8.3% | [11]; at 100.0 µM 30% | [12]; at 1.2 µM 0% | [12]; at 3.7 µM 1% | [12]; at 11.0 µM 2% | [12]; at 33.0 µM 5% | [12]; at 100.0 µM 20% | [13]; at 1.2 µM 6% | [13]; at 3.7 µM 8% | [13]; at 11.0 µM 6% | [13]; at 33.0 µM 12% | [13]; at 100.0 µM 27% | [14]; at 1.2 µM 14% | [14]; at 3.7 µM 25% | [14]; at 11.0 µM 30% | [14]; at 33.0 µM 40% | [15]; [17] -109% | [15]; [18] -48% | [15]; at 50.0 µM 28.1% | [16]; at 1.2 µM 6% | [16]; at 3.7 µM 10% | [16]; at 11.0 µM 18% | [16]; at 33.0 µM 35%
active: [1]; at 11.0 µM 75% | [1]; at 33.0 µM 92% | [1]; at 100.0 µM 97% | [3]; at 3.7 µM 71% | [3]; at 11.0 µM 88% | [3]; at 33.0 µM 96% | [3]; at 100.0 µM 98% | [5]; at 11.0 µM 81% | [5]; at 33.0 µM 90% | [5]; [18] 82% | [5]; at 50.0 µM 88.5% | [5]; at 100.0 µM 98% | [6]; at 33.0 µM 85% | [6]; [18] 70% | [6]; at 50.0 µM 76.7% | [6]; at 100.0 µM 88% | [14]; at 100.0 µM 82% | [16]; at 100.0 µM 87%

O=c1ccc(=O)n(-c2ccccc2)[nH]1
active: [1]; at 33.0 µM 79% | [1]; at 100.0 µM 97% | [2]; at 33.0 µM 71% | [2]; at 100.0 µM 95% | [3]; at 33.0 µM 75% | [3]; at 100.0 µM 87% | [4]; at 33.0 µM 70% | [4]; at 100.0 µM 97% | [5]; at 33.0 µM 82% | [5]; [18] 90% | [5]; at 100.0 µM 95% | [6]; at 33.0 µM 78% | [6]; [18] 95% | [6]; at 100.0 µM 98% | [7]; at 100.0 µM 96% | [8]; [18] 84% | [9]; at 33.0 µM 71% | [9]; at 100.0 µM 97% | [10]; [18] 79% | [11]; at 33.0 µM 83% | [11]; [18] 97% | [11]; at 100.0 µM 98% | [12]; at 100.0 µM 93% | [13]; at 33.0 µM 87% | [13]; at 100.0 µM 99% | [14]; at 33.0 µM 89% | [14]; at 100.0 µM 98% | [16]; at 33.0 µM 84% | [16]; at 100.0 µM 94%
91.3% (active) and -13.6% (inactive): [8]; at 50.0 µM
inactive: [1]; at 1.2 µM -29% | [1]; at 3.7 µM -11% | [1]; at 11.0 µM 17% | [2]; at 1.2 µM -16% | [2]; at 3.7 µM -10% | [2]; at 11.0 µM 29% | [3]; at 1.2 µM -24% | [3]; at 3.7 µM -5% | [3]; at 11.0 µM 38% | [4]; at 1.2 µM 0% | [4]; at 3.7 µM 19% | [4]; at 11.0 µM 35% | [5]; at 1.2 µM -14% | [5]; at 3.7 µM -3% | [5]; [17] 25% | [5]; at 11.0 µM 28% | [6]; at 1.2 µM -23% | [6]; at 3.7 µM -24% | [6]; [17] -17% | [6]; at 11.0 µM 2% | [7]; at 1.2 µM -12% | [7]; at 3.7 µM -9% | [7]; at 11.0 µM 4% | [7]; at 33.0 µM 60% | [8]; [17] 1% | [9]; at 1.2 µM 7% | [9]; at 3.7 µM 20% | [9]; at 11.0 µM 29% | [10]; [17] 18% | [10]; at 50.0 µM 58.5% and -14.5% | [11]; at 1.2 µM -13% | [11]; at 3.7 µM -23% | [11]; [17] 41% | [11]; at 11.0 µM 2% | [12]; at 1.2 µM -15% | [12]; at 3.7 µM -10% | [12]; at 11.0 µM 1% | [12]; at 33.0 µM 66% | [13]; at 1.2 µM -2% | [13]; at 3.7 µM -4% | [13]; at 11.0 µM 30% | [14]; at 1.2 µM 15% | [14]; at 3.7 µM 27% | [14]; at 11.0 µM 58% | [16]; at 1.2 µM -20% | [16]; at 3.7 µM 3% | [16]; at 11.0 µM 47%
86.2% (active) and -25.4% (inactive): [11]; at 50.0 µM
85% (active) and -26.4% (inactive): [6]; at 50.0 µM
85.3% (active) and -33% (inactive): [5]; at 50.0 µM
